Measured values published in PMC11062922 (Nature Chemical Biology, 2023).
Read-outs that look alike come from different tables or passages of the source.

What was measured:
Set-up in all cases: species or system human, MV4-11 + K-562 + COLO205 + SK-N-BE2 + OVCAR-8
FER = details: read-out: apparent Kd, n = 1
FLT3 = details: read-out: apparent Kd, n = 1
LATS1 = details: read-out: apparent Kd, n = 1
MARK4 = details: read-out: apparent Kd; compound concentrations:100 nM and 1000 nM (sheet 'Samples'); n = 1
MYLK3 = details: read-out: apparent Kd, n = 1
PLK4 = details: read-out: apparent Kd, n = 1
PRKAA1 = details: read-out: apparent Kd, n = 1
PTK2B = details: read-out: apparent Kd, n = 1
PTK2 = details: read-out: apparent Kd, n = 1
STK10 = details: read-out: apparent Kd, n = 1
TNK2 = details: read-out: apparent Kd, n = 1
CDK7 = details: read-out: apparent Kd, n = 1
ERCC2 = details: read-out: apparent Kd, n = 1
RPS6KA6 = details: read-out: apparent Kd, n = 1
CDKL5 = details: read-out: apparent Kd, n = 1
DYRK1A = details: read-out: apparent Kd; compound concentrations: 100 nM and 1000 nM (sheet 'Samples'), CATDS: 7.51253046880054E-3; n = 1
PRKCD = details: read-out: apparent Kd, n = 1
PRKD2 = details: read-out: apparent Kd, n = 1
PRKD3 = details: read-out: apparent Kd, n = 1
PRKCQ = details: read-out: apparent Kd; compound concentrations:100 nM and 1000 nM (sheet 'Samples'); n = 1
[1] = compound concentrations:100 nM and 1000 nM (sheet 'Samples')

`CNC(=O)c1ccccc1Nc1nc(Nc2ccc(N3CCOCC3)cc2)ncc1Cl.Cl` [GSK1576028A] was tested, and the potency estimated from few doses (FER; [1]) was 484 nM, the potency estimated from few doses (FLT3; [1]) was 616 nM and the potency estimated from few doses (LATS1; [1]) was 132 nM. It also gave a potency estimated from few doses (MARK4) of 1370 nM, a potency estimated from few doses (MYLK3; [1]) of 786 nM and a potency estimated from few doses (PLK4; [1]) of 13.4 nM. For the same compound, the potency estimated from few doses (PRKAA1; [1]) was 629 nM, the potency estimated from few doses (PTK2B; [1]) was 41.8 nM and the potency estimated from few doses (PTK2; [1]) was 8.08 nM. For the same compound, the potency estimated from few doses (STK10; [1]) was 681 nM and the potency estimated from few doses (TNK2; [1]) was 731 nM.
In the case of `CN1C[C@@H]2Cn3c(c(C4=C(c5cn(C)c6ccccc56)C(=O)NC4=O)c4ccccc43)C[C@H]2C1.Cl` [RO0320234-001], the potency estimated from few doses (CDK7; [1]) is reported as 137 nM, the potency estimated from few doses (ERCC2; [1]) is reported as 123 nM and the potency estimated from few doses (FER; [1]) is reported as 94.8 nM. The potency estimated from few doses (LATS1; [1]) was 1780 nM, the potency estimated from few doses (MARK4) was 1210 nM and the potency estimated from few doses (PLK4; [1]) was 500 nM. The potency estimated from few doses (PRKAA1; [1]) was 248 nM, the potency estimated from few doses (PTK2B; [1]) was 193 nM and the potency estimated from few doses (PTK2; [1]) was 129 nM. The potency estimated from few doses (RPS6KA6; [1]) was 215 nM, the potency estimated from few doses (STK10; [1]) was 2020 nM and the potency estimated from few doses (TNK2; [1]) was 84.4 nM.
For `CCOC(=O)N1CCC(n2cnc(-c3ccc(F)cc3)c2-c2ccnc(N)n2)CC1` [SB-219952], the potency estimated from few doses (CDK7; compound concentrations: 100 nM and 1000 nM (sheet 'Samples'), CATDS: 2.08118175664989E-2) was 201 nM, the potency estimated from few doses (CDKL5; compound concentrations: 100 nM and 1000 nM (sheet 'Samples'), CATDS: 7.5103535509973398E-3) was 2170 nM and the potency estimated from few doses (DYRK1A) was 2170 nM. For the same compound, the potency estimated from few doses (ERCC2; compound concentrations: 100 nM and 1000 nM (sheet 'Samples'), CATDS: 2.0109331844810101E-2) was 213 nM, the potency estimated from few doses (FER; compound concentrations: 100 nM and 1000 nM (sheet 'Samples'), CATDS: 1.3888971219533201E-2) was 416 nM and the potency estimated from few doses (FLT3; compound concentrations: 100 nM and 1000 nM (sheet 'Samples'), CATDS: 8.0965887805869007E-3) was 1630 nM. The potency estimated from few doses (LATS1; compound concentrations: 100 nM and 1000 nM (sheet 'Samples'), CATDS: 8.0711896225058692E-3) was 1650 nM, the potency estimated from few doses (MYLK3; compound concentrations: 100 nM and 1000 nM (sheet 'Samples'), CATDS: 7.2973663588222501E-3) was 2470 nM and the potency estimated from few doses (PLK4; compound concentrations: 100 nM and 1000 nM (sheet 'Samples'), CATDS: 1.18225591983295E-2) was 582 nM. It also gave a potency estimated from few doses (PRKAA1; compound concentrations: 100 nM and 1000 nM (sheet 'Samples'), CATDS: 1.3066263921832201E-2) of 471 nM, a potency estimated from few doses (PRKCD; compound concentrations: 100 nM and 1000 nM (sheet 'Samples'), CATDS: 8.2492592697018703E-3) of 1530 nM and a potency estimated from few doses (PRKD2; compound concentrations: 100 nM and 1000 nM (sheet 'Samples'), CATDS: 9.3127707603308692E-3) of 1050 nM. It also gave a potency estimated from few doses (PRKD3; compound concentrations: 100 nM and 1000 nM (sheet 'Samples'), CATDS: 8.3087862400952096E-3) of 1490 nM, a potency estimated from few doses (PTK2B; compound concentrations: 100 nM and 1000 nM (sheet 'Samples'), CATDS: 1.55357941259002E-2) of 336 nM and a potency estimated from few doses (PTK2; compound concentrations: 100 nM and 1000 nM (sheet 'Samples'), CATDS: 1.3544498558995E-2) of 438 nM. It also gave a potency estimated from few doses (RPS6KA6; compound concentrations: 100 nM and 1000 nM (sheet 'Samples'), CATDS: 1.4323736759091399E-2) of 392 nM, a potency estimated from few doses (STK10; compound concentrations: 100 nM and 1000 nM (sheet 'Samples'), CATDS: 9.6073353466608804E-3) of 964 nM and a potency estimated from few doses (TNK2; compound concentrations: 100 nM and 1000 nM (sheet 'Samples'), CATDS: 1.6319458510121398E-2) of 307 nM.
Work on `CCn1c(-c2nonc2N)nc2c(C#CC(C)(C)O)nc(OCCN)cc21.CCn1c(-c2nonc2N)nc2c(C#CC(C)(C)O)nc(OCCN)cc21.Cl.Cl` [GSK902056A] yielded a potency estimated from few doses (LATS1; [1]) of 70.2 nM, a potency estimated from few doses (PRKCD; [1]) of 373 nM and a potency estimated from few doses (PRKCQ) of 50.9 nM.
`Cc1cccc(-c2nc(Nc3ccncc3)c3sccc3n2)n1` [GW869641X] showed a potency estimated from few doses (PRKD2; [1]) of 1.4 nM, a potency estimated from few doses (PRKD3; [1]) of 3.56 nM and a potency estimated from few doses (STK10; [1]) of 1730 nM.
`CC(C)N1CCC(n2cnc(-c3ccc(F)cc3)c2-c2ccnc(N)n2)CC1` [SB-223132] gave a potency estimated from few doses (CDK7; [1]) of 310 nM, a potency estimated from few doses (CDKL5; [1]) of 1520 nM and a potency estimated from few doses (ERCC2; [1]) of 206 nM. It also gave a potency estimated from few doses (FER; [1]) of 358 nM, a potency estimated from few doses (PLK4; [1]) of 757 nM and a potency estimated from few doses (PRKAA1; [1]) of 631 nM. The potency estimated from few doses (PTK2B; [1]) was 378 nM, the potency estimated from few doses (PTK2; [1]) was 433 nM and the potency estimated from few doses (RPS6KA6; [1]) was 466 nM. For the same compound, the potency estimated from few doses (STK10; [1]) was 2020 nM and the potency estimated from few doses (TNK2; [1]) was 374 nM.
